Usually AC50 stands for the concentration at which the activity in the assay is half-maximal.

Structures are written as SMILES. A structure can be active in one record and inactive in another. Calls of active or inactive are those of the source. The calls were made as follows: active = hit-call score of the fitted dose curve at least 0.9, where 1 is the maximum; inactive = score below 0.9.

Experimental findings from PubChem BioAssay (EPA / NIEHS) are described below.

Experiment [1] can be described thus: ATG_GLI_CIS: Attagene CIS-FACTORIAL HepG2 Assay for human Zinc Finger Protein GLI1 (AID 2282945). As to conditions: HepG2, Attagene cis-factorial reporter mRNA, GLI element; actives raise or lower the signal. In a few lines: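 HepG2 cells transiently transfected with cis-promoter multiplexed reporter units report endogenous transcription factor activity. After 24 h chemical exposure, reporter mRNA was quantified by RT-PCR, 6-FAM labelling, HpaI digestion and capillary electrophoresis, with bidirectional fitting against DMSO.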

A short description of experiment [2]: ATG_ISRE_CIS: Attagene CIS-FACTORIAL HepG2 Assay for human Interferon Regulatory Factor 1 (IRF1) binding to an Interferon-Stimulated Response Element (ISRE) (AID 2282948). The following applies: HepG2 ISRE cis-reporter (Attagene), mRNA transcription readout; actives raise or lower the signal. Put shortly:
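Transfected HepG2 (multiple reporter transcription units, cis elements) dosed 24 h. RNA → oligo(dT) RT → PCR → 6-FAM primer extension → HpaI → CE. DMSO = negative control/baseline.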

Experiment [3] can be described thus: ATG_M_32_CIS: Attagene CIS-FACTORIAL HepG2 Assay for M32 Transcription Factor (Internal Marker) (AID 2282949).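 Also: background control marker of the multiplexed CIS panel rather than a real target.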 As to conditions: HepG2 Attagene cis-factorial M32 reporter, mRNA; actives raise or lower the signal. In a few lines:
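Internal background marker read-out: RT-PCR/capillary electrophoresis fluorescence of reporter transcripts from transiently transfected HepG2 cells after 24 h chemical exposure. Activity fitted bidirectionally relative to DMSO negative control.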

Experiment [4] can be described thus: ATG_M_06_CIS: Attagene CIS-FACTORIAL HepG2 Assay for M06 Transcription Factor (Internal Marker) (AID 2282950). As to conditions: HepG2 Attagene CIS-FACTORIAL M06 internal marker reporter; actives raise or lower the signal. In a few lines: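 Terse: HepG2, transient MRTU transfection (FuGene 6), 24 h dosing; total RNA, oligo(dT) RT, PCR, FAM label, HpaI cut, capillary electrophoresis; bidirectional fit vs DMSO baseline; background-control endpoint.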

Experiment [5] deals with Hypoxia-inducible factor 1-alpha (Homo sapiens) (UniProt Q16665). As to the kind of experiment: ATG_HIF1a_CIS: Attagene CIS-FACTORIAL HepG2 Assay for human Hypoxia Inducible Factor 1 (HIF1A) (AID 2282951). As to conditions: HepG2 Attagene cis-factorial HIF1a reporter transcription; actives raise or lower the signal. Put shortly:
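Endogenous-TF cis reporter readout, human HepG2 cells, 24 h incubation; mRNA detected via RT-PCR and capillary electrophoresis fluorescence; DMSO-normalised bidirectional fitting.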

For experiment [6], the target named is Hepatocyte nuclear factor 6 (Homo sapiens) (UniProt Q9UBC0). Description: ATG_HNF6_CIS: Attagene CIS-FACTORIAL HepG2 Assay for human Hepatocyte Nuclear Factor 6 (HNF6) (AID 2282952). The following applies: HepG2 Attagene cis-factorial HNF6 reporter transcription; actives raise or lower the signal. In a few lines: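 HepG2 cells transiently transfected with cis-element-driven multiplexed reporter units measuring endogenous transcription factor activity. After 24 h exposure, reporter mRNA quantified by RT-PCR, FAM-labelled fragments and capillary electrophoresis; bidirectional fitting versus DMSO.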
Sequence of Hepatocyte nuclear factor 6 (Homo sapiens) (Q9UBC0 whole entry, looked up, the tested form may be a part): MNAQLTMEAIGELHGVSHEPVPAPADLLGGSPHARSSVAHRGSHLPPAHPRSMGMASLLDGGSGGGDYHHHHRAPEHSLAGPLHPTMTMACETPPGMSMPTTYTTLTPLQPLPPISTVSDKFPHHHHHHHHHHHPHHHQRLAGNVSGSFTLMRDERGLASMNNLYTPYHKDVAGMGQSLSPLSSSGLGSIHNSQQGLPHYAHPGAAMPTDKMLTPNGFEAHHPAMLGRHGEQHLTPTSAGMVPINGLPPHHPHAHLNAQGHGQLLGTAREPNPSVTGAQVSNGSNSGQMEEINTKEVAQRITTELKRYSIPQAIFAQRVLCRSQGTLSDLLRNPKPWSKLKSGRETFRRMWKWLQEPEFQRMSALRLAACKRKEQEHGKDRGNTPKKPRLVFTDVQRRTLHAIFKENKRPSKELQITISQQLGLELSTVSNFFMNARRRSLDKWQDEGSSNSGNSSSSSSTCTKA

Experiment [7] concerns the target Heat shock factor protein 1 (Homo sapiens) (UniProt Q00613). As to the kind of experiment: ATG_HSE_CIS: Attagene CIS-FACTORIAL HepG2 Assay for human Heat Shock Transcription Factor 1 (HSE) (AID 2282953). As to conditions: HepG2 HSE cis-reporter, Attagene RNA transcription; actives raise or lower the signal. In a few lines:
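Read-out: fluorescence of reporter-specific RT-PCR fragments separated by capillary electrophoresis. HepG2 carrying transfected cis-element reporter units; 24 h dosing; activity fitted in both directions relative to DMSO baseline.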

Experiment [8] in a line: ATG_MRE_CIS: Attagene CIS-FACTORIAL HepG2 Assay for human Metal Responsive Element (MRE) (AID 2282954). As to conditions: HepG2 MRE cis-reporter transcription, Attagene multiplex; actives raise or lower the signal. Put shortly:
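HepG2 cells transiently transfected with multiple cis-element reporter units measure endogenous MTF1-driven transcription. After 24 h compound exposure, reporter mRNA is quantified by RT-PCR with 6-FAM labelling, HpaI digestion and capillary electrophoresis; bidirectional fits versus DMSO.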

Experiment [9] can be described thus: ATG_PBREM_CIS: Attagene CIS-FACTORIAL HepG2 Assay for human Phenobarbital-responsive Enhancer Module (PBREM) (AID 2282955). The following applies: HepG2 PBREM cis-reporter, Attagene multiplexed transcription; actives raise or lower the signal. Put shortly: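 Readout: reporter mRNA, fluorescent RT-PCR fragments separated by capillary electrophoresis. System: HepG2 transiently transfected with cis-regulated reporter units. Exposure: 24 h. Analysis: bidirectional, DMSO baseline.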

Experiment [10] deals with Paired box protein Pax-6 (Homo sapiens) (UniProt P26367). Description: ATG_Pax6_CIS: Attagene CIS-FACTORIAL HepG2 Assay for human Paired Box 6 (PAX6) (AID 2282956). As to conditions: HepG2 CIS-FACTORIAL PAX6 reporter transcription, RNA readout; actives raise or lower the signal. Put shortly:
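Transient MRTU transfection of HepG2 → compound exposure 24 h → TriZol RNA, oligo(dT) RT → PCR, 6-FAM primer extension, HpaI cut → capillary electrophoresis; activity fitted both directions against DMSO.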

Experiment [11] in a line: ATG_PXRE_CIS: Attagene CIS-FACTORIAL HepG2 Assay for human Pregnane X Receptor Element (PXRE) (AID 2282957). As to conditions: HepG2 Attagene CIS-FACTORIAL PXRE reporter, mRNA; actives raise or lower the signal. In a few lines: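 HepG2 cells transiently transfected with cis-element-driven multiplexed reporter units; after 24 h chemical exposure, reporter mRNA measured by RT-PCR, 6-FAM labelling, HpaI digestion and capillary electrophoresis. Bidirectional fitting relative to DMSO.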

Experiment [12] is described as follows: ATG_PPRE_CIS: Attagene CIS-FACTORIAL HepG2 Assay for human Peroxisome Proliferator-activated Response Element (PPRE) (AID 2282958). The following applies: HepG2 PPRE cis-element reporter, Attagene transcription factor profiling; actives raise or lower the signal. In a few lines: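 After human HepG2 hepatoma cells were transiently transfected with cis-promoter reporter constructs, they were exposed to test chemicals for 24 hours. Reporter RNA was then reverse-transcribed, PCR-amplified, FAM-labeled, HpaI-digested and quantified by capillary electrophoresis.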

A short description of experiment [13]: ATG_RORE_CIS: Attagene CIS-FACTORIAL HepG2 Assay for human RAR-related Orphan Receptor Element (RORE) (AID 2282959). The following applies: HepG2 Attagene cis-factorial RORE reporter, mRNA; actives raise or lower the signal. In a few lines: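 Measured here: transcript induction of a cis-regulated reporter in HepG2 cells transiently transfected via FuGene 6. After 24 h, RNA was processed by RT-PCR and fluorescent capillary electrophoresis; DMSO defined baseline activity.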

Experiment [14] can be described thus: ATG_Sox_CIS: Attagene CIS-FACTORIAL HepG2 Assay for human SRY-box transcription factor (SOX) (AID 2282960). The following applies: HepG2 Attagene cis-factorial SOX reporter, mRNA; actives raise or lower the signal. Put shortly:
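Using transiently transfected HepG2 cells, reporter transcription driven by cis elements was assessed 24 h after dosing. Signal was fluorescence of capillary-separated RT-PCR products, with DMSO defining baseline activity.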

Experiment [15] addresses Transcription factor Sp1 (Homo sapiens) (UniProt P08047). As to the kind of experiment: ATG_Sp1_CIS: Attagene CIS-FACTORIAL HepG2 Assay for human Specificity Protein 1 (Sp1) (AID 2282961). The following applies: HepG2 Sp1 cis-reporter transcription, actives raise or lower the signal. In a few lines: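 After transient transfection of HepG2 cells with cis-promoter reporter units and 24 h chemical treatment, reporter transcripts were quantified by RT-PCR and capillary electrophoresis fluorescence. Gain- and loss-of-signal fitted against DMSO.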

The nature of experiment [16]: ATG_SREBP_CIS: Attagene CIS-FACTORIAL HepG2 Assay for human Sterol Regulatory Element Binding (SREBP) (AID 2282962). The following applies: HepG2 Attagene cis-factorial SREBP reporter, mRNA; actives raise or lower the signal. Put shortly: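 Transfected HepG2 (cis-regulated reporter library, endogenous TFs) → compound 24 h → total RNA → oligo(dT) RT → reporter-specific PCR → FAM primer extension, HpaI cut → CE fluorescence. Fit bidirectional vs DMSO.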

Experiment [17] concerns the target Signal transducer and activator of transcription 3 (Homo sapiens) (UniProt P40763). As to the kind of experiment: ATG_STAT3_CIS: Attagene CIS-FACTORIAL HepG2 Assay for human Signal Transducer and Activator of Transcription 3 (STAT3) (AID 2282963). As to conditions: HepG2, Attagene cis-factorial STAT3 reporter transcription; actives raise or lower the signal. In a few lines: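 HepG2 cells transiently transfected with cis-element-driven multiple reporter transcription units; after 24 h chemical exposure, reporter mRNA measured by RT-PCR, 6-FAM primer-extension labelling, HpaI digestion and capillary electrophoresis. Bidirectional fitting versus DMSO baseline.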

Experiment [18] can be described thus: ATG_TA_CIS: Attagene CIS-FACTORIAL HepG2 Assay for human TA Basal Promoter (AID 2282964). As to conditions: HepG2 Attagene CIS-factorial TA basal promoter reporter; actives raise or lower the signal. In a few lines:
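Transfected HepG2, 24 h compound exposure; RNA → RT-PCR → FAM primer extension → HpaI cut → CE fluorescence. Gain/loss-of-signal fitted against DMSO negative control. Background-control readout.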

Experiment [19] is described as follows: ATG_TCF_b_cat_CIS: Attagene CIS-FACTORIAL HepG2 Assay for human T-Cell-Factor with beta-catenin (TCF/b-cat) (AID 2282965). As to conditions: HepG2 TCF/beta-catenin cis-reporter transcription, actives raise or lower the signal. In a few lines: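 HepG2 cells transiently transfected with multiple cis-promoter-regulated reporter transcription units, so endogenous transcription factor activity is measured. Reporter mRNA read 24 hours after dosing by RT-PCR, fluorescent labelling and capillary electrophoresis; bidirectional fitting against DMSO.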

A short description of experiment [20]: ATG_GRE_CIS: Attagene CIS-FACTORIAL HepG2 Assay for human Glucocorticoid Response Elements (GRE) (AID 2282947). The following applies: HepG2 GRE cis-reporter, Attagene multiplex mRNA; actives raise or lower the signal. Put shortly: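 HepG2 cells transiently transfected with multiple cis-promoter reporter units measure endogenous TF activity; 24 h compound exposure. Reporter mRNA quantified by RT-PCR, FAM labelling, HpaI digestion and capillary electrophoresis; bidirectional fit vs DMSO baseline.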

Sequence of Transcription factor Sp1 (Homo sapiens) (P08047 whole entry, looked up): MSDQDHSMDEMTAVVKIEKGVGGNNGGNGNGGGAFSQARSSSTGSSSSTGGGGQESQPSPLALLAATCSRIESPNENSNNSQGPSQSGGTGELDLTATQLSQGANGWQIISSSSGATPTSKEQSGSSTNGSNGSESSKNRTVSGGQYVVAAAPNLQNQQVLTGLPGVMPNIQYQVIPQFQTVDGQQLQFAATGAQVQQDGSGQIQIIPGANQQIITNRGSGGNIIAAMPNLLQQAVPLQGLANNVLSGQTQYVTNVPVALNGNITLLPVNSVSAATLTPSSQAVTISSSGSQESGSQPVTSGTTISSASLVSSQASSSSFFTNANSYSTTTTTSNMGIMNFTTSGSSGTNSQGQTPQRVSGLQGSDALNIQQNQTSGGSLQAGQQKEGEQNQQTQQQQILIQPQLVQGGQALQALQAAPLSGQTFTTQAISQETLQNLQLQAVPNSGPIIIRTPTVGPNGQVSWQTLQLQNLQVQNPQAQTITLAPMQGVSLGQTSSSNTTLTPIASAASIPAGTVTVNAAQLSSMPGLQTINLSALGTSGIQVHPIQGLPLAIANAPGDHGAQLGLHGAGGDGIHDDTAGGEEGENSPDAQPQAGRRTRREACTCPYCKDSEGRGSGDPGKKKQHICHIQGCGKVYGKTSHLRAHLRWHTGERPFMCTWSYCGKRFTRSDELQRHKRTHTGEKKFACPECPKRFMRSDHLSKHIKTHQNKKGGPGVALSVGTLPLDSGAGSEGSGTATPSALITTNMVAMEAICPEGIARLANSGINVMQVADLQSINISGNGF
Sequence of Hypoxia-inducible factor 1-alpha (Homo sapiens) (Q16665 whole entry, looked up): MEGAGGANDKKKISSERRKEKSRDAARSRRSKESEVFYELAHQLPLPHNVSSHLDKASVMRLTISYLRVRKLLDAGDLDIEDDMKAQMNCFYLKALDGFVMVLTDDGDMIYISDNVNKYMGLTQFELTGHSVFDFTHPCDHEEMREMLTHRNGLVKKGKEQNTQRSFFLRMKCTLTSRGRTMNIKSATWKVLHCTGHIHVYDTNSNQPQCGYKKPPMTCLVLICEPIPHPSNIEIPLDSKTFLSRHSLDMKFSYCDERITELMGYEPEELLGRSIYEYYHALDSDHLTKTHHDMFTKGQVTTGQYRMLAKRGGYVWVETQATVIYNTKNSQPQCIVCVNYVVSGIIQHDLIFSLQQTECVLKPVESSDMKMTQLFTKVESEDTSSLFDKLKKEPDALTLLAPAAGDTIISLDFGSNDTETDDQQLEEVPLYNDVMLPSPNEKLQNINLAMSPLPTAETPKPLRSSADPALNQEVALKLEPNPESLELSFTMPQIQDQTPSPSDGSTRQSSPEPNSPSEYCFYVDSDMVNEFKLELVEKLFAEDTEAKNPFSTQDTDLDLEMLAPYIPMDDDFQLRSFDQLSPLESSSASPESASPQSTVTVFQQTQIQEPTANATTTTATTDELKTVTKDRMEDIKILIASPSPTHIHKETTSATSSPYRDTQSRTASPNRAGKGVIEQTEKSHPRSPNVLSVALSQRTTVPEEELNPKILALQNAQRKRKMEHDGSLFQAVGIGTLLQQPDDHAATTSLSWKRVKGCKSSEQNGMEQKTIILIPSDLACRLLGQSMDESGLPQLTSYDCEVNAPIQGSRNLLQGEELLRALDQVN
Sequence of Paired box protein Pax-6 (Homo sapiens) (P26367 whole entry, looked up): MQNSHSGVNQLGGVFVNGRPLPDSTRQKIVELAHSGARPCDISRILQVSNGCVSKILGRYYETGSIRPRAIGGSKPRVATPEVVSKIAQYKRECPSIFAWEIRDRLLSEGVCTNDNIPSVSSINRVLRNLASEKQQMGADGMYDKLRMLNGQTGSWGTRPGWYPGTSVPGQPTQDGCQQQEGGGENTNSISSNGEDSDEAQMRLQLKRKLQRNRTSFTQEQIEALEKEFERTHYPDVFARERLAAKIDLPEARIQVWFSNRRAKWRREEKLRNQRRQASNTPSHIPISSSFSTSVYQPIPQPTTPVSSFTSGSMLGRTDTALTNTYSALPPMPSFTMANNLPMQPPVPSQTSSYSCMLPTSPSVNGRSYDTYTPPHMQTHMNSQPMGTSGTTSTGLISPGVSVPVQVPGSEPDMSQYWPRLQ
Sequence of Signal transducer and activator of transcription 3 (Homo sapiens) (P40763 whole entry, looked up): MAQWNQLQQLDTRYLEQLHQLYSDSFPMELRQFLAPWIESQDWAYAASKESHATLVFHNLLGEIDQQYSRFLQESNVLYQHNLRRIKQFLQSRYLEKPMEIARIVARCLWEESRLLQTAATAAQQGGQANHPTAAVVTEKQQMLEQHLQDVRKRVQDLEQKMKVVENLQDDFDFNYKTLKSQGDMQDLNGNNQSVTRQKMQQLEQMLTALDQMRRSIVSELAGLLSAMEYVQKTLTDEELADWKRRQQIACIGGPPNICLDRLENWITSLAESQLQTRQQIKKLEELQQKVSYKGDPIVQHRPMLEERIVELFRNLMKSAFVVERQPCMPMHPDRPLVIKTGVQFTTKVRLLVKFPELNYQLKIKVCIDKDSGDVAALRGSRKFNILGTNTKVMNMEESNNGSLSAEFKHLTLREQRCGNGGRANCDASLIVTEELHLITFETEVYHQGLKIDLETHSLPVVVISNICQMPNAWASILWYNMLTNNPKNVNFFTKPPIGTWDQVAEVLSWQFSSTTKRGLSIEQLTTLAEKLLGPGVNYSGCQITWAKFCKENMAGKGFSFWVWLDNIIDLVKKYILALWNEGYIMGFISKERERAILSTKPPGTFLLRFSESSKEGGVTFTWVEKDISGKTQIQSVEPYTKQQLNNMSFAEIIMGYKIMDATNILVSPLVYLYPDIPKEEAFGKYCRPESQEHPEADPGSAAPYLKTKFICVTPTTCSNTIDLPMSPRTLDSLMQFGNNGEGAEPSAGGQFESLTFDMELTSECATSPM
Sequence of Heat shock factor protein 1 (Homo sapiens) (Q00613 whole entry, looked up, the tested form may be a part): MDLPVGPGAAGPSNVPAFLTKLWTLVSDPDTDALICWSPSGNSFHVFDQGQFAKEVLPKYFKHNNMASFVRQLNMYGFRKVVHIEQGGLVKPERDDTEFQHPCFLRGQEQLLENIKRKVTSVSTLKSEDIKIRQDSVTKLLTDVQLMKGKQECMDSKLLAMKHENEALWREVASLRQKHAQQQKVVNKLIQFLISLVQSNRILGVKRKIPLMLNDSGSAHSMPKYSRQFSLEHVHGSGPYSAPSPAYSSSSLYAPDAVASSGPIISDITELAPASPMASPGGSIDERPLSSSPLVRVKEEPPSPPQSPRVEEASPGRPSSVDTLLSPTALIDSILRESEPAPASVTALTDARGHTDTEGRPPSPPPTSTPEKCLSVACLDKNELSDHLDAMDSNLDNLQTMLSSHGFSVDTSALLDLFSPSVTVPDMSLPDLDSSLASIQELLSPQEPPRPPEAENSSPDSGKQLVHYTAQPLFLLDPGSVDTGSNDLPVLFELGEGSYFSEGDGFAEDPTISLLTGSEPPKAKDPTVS

Regarding `O=C(O)CCCOc1ccc(Cl)cc1Cl`, the compound was called inactive in experiment [1], in [2], in [3], in experiment [4], in experiment [5] and in experiment [6]. Further, the outcome in experiment [7], in experiment [8], in experiment [9], in experiment [10], in experiment [11] and in experiment [12] was inactive. Besides, the call in experiment [13], in [14], in experiment [15], in experiment [16], in [17] and in [18] was inactive. Moreover, the compound was called inactive in experiment [19]. Also, the AC50 in experiment [11] is 27.1 µM (active); in [12], 22.9 µM (active).
`CCCN(CCC)c1c([N+](=O)[O-])cc(C(F)(F)F)cc1[N+](=O)[O-]`: the compound was called inactive in [1], in [2], in [3], in experiment [4], in experiment [5] and in experiment [6]. For the same compound, the call in experiment [7], in [8], in experiment [9], in [10], in experiment [12] and in experiment [13] was inactive. In addition, the compound was classed as inactive in [14], in experiment [15], in experiment [16], in [17], in [18] and in experiment [19]. The AC50 in experiment [11] is 6.82 µM (active).
With `O=C(NC(=O)c1c(F)cccc1F)Nc1ccc(OC(F)(F)C(F)OC(F)(F)F)c(Cl)c1` (centres undefined), the result in experiment [1], in [20], in experiment [2], in experiment [3], in experiment [4] and in [5] was inactive. In addition, the compound was called inactive in [6], in [7], in [8], in experiment [10], in experiment [11] and in experiment [13]. The compound was called inactive in experiment [14], in experiment [15], in experiment [16], in [17], in experiment [18] and in experiment [19]. Moreover, the AC50 in [12] is 20.9 µM (active).
